# Only a selection was taken, and the strongest signals are over-represented in it overall.
# B1: FimA-N2 (Actinomyces oris) (protein)
# chain: MHHHHHHSSGVDLGTENLYFQSNAWIYDVNVYPKNEAIDVDKTIQAQKLNGYGVGSLIKFPVESTAPTLDAKSFYKYFQLKDTLDERLSEVTATDVSLEGTPLQPTDYKVETKQQTVTVTFTAEGLKKIKAAPGKKVSAVFQGKVTKAGNGAITNRAQVISDTLYAEQPPTPETPPTDPENPPTSDEVISRWGDLSIKKVDTHQQGQTKA
# Columns and labels:
# Assay in all cases: glycan array binding signal (z-score within array); higher = stronger binding
# Conditions in all cases: glycan notation: IUPAC condensed, linker removed
# [1] = biological target: Gal3S(b1-4)Glc
# How it was run: (§1)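 Columns mapping to the same glycan were averaged after glycan names were converted to IUPAC-condensed notation. The data come from 3228 arrays in the Consortium for Functional Glycomics database, limited to those with an available protein sequence. Binding is reported as a within-array Z-score averaged across arrays of one protein sequence and across linkers.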
# [2] = biological target: Gal3S(b1-4)GlcNAc
# How it was run: as §1
# [3] = biological target: Gal3S(b1-4)[Fuc(a1-3)]Glc6S
# How it was run: as §1
# [4] = biological target: Gal4S(b1-4)GlcNAc
# How it was run: as §1
# [5] = biological target: Gal6S(b1-4)Glc6S
# How it was run: as §1
# [6] = biological target: GalNAc(b1-3)Gal
# How it was run: as §1
# [7] = biological target: GalNAc(b1-3)Gal(a1-4)Gal(b1-4)GlcNAc(b1-3)Gal(b1-4)Glc
# How it was run: as §1
# [8] = biological target: GalNAc3S(b1-4)GlcNAc3S
# How it was run: as §1
# [9] = biological target: GalNAc4S6S(b1-4)GlcNAc
# How it was run: as §1
# [10] = biological target: Glc(a1-6)Glc(a1-6)Glc
# How it was run: as §1
# [11] = biological target: GlcA(b1-3)GlcNAc
# How it was run: as §1
# [12] = biological target: GlcNAc(b1-2)[GlcNAc(b1-4)]Man(a1-3)[GlcNAc(b1-4)][GlcNAc(b1-2)[GlcNAc(b1-6)]Man(a1-6)]Man(b1-4)GlcNAc(b1-4)[Fuc(a1-6)]GlcNAc
# How it was run: as §1
# [13] = biological target: GlcNAc(b1-3)Gal(b1-4)GlcNAc
# How it was run: as §1
# [14] = biological target: GlcNAc(b1-3)Gal(b1-4)GlcNAc(b1-3)Gal(b1-4)GlcNAc(b1-2)Man(a1-3)[GlcNAc(b1-3)Gal(b1-4)GlcNAc(b1-3)Gal(b1-4)GlcNAc(b1-2)Man(a1-6)]Man(b1-4)GlcNAc(b1-4)[Fuc(a1-6)]GlcNAc
# How it was run: as §1
# [15] = biological target: Man(a1-2)Man(a1-3)Man
# How it was run: as §1
# [16] = biological target: Neu5Ac(a2-3)Gal(b1-4)GlcNAc
# How it was run: as §1
# [17] = biological target: Neu5Ac(a2-3)Gal(b1-4)GlcNAc(b1-2)[Neu5Ac(a2-3)Gal(b1-4)GlcNAc(b1-6)]Man(a1-6)[Neu5Ac(a2-3)Gal(b1-4)GlcNAc(b1-2)Man(a1-3)]Man(b1-4)GlcNAc(b1-4)GlcNAc
# How it was run: as §1
# [18] = biological target: Neu5Ac(a2-3)Gal(b1-4)GlcNAc(b1-2)[Neu5Ac(a2-3)Gal(b1-4)GlcNAc(b1-6)]Man(a1-6)[Neu5Ac(a2-3)Gal(b1-4)GlcNAc(b1-2)Man(a1-3)][GlcNAc(b1-4)]Man(b1-4)GlcNAc(b1-4)GlcNAc
# How it was run: as §1
# [19] = biological target: Neu5Ac(a2-3)Gal(b1-4)GlcNAc(b1-3)Gal(b1-4)GlcNAc(b1-2)Man(a1-3)[Neu5Ac(a2-3)Gal(b1-4)GlcNAc(b1-3)Gal(b1-4)GlcNAc(b1-2)Man(a1-6)]Man(b1-4)GlcNAc(b1-4)GlcNAc
# How it was run: as §1
# [20] = biological target: Neu5Ac(a2-3)Gal(b1-4)GlcNAc(b1-6)GalNAc
# How it was run: as §1
# [21] = biological target: Neu5Ac(a2-3)Gal(b1-4)[Fuc(a1-3)]GlcNAc(b1-6)[Gal(b1-3)]GalNAc
# How it was run: as §1
# [22] = biological target: Neu5Ac(a2-3)[Neu5Ac(a2-6)]GalNAc
# How it was run: as §1
# [23] = biological target: Neu5Ac(a2-6)Gal(b1-4)Glc
# How it was run: as §1
# [24] = biological target: Neu5Ac(a2-6)Gal(b1-4)GlcNAc(b1-2)Man(a1-3)[GlcNAc(b1-4)][Neu5Ac(a2-6)Gal(b1-4)GlcNAc(b1-2)Man(a1-6)]Man(b1-4)GlcNAc(b1-4)GlcNAc
# How it was run: as §1
# [25] = biological target: Neu5Ac(a2-6)Gal(b1-4)GlcNAc(b1-2)Man(a1-3)[Neu5Ac(a2-6)Gal(b1-4)GlcNAc(b1-2)Man(a1-6)]Man(b1-4)GlcNAc(b1-4)GlcNAc
# How it was run: as §1
# [26] = biological target: Neu5Ac(a2-6)Gal(b1-4)GlcNAc(b1-2)Man(a1-6)Man(b1-4)GlcNAc(b1-4)GlcNAc
# How it was run: as §1
# [27] = biological target: Neu5Ac(a2-6)Gal(b1-4)GlcNAc(b1-2)Man(a1-6)[Gal(b1-4)GlcNAc(b1-2)Man(a1-3)]Man(b1-4)GlcNAc(b1-4)GlcNAc
# How it was run: as §1
# [28] = biological target: Neu5Ac(a2-6)Gal(b1-4)GlcNAc(b1-2)Man(a1-6)[GlcNAc(b1-2)Man(a1-3)]Man(b1-4)GlcNAc(b1-4)GlcNAc
# How it was run: as §1
# [29] = biological target: Neu5Ac(a2-6)Gal(b1-4)GlcNAc(b1-3)Gal(b1-4)GlcNAc(b1-6)[Gal(b1-3)]GalNAc
# How it was run: as §1
# [30] = biological target: Neu5Ac(a2-6)GlcNAc(b1-4)GlcNAc(b1-4)GlcNAc
# How it was run: as §1
binder,measurement,setting,value
B1,glycan array binding signal (z-score),[1],0.216
same,glycan array binding signal (z-score),[2],2.69
same,glycan array binding signal (z-score),[3],3.08
same,glycan array binding signal (z-score),[4],3.9
same,glycan array binding signal (z-score),[5],-0.257
same,glycan array binding signal (z-score),[6],2.41
same,glycan array binding signal (z-score),[7],1.53
same,glycan array binding signal (z-score),[8],0.248
same,glycan array binding signal (z-score),[9],-0.331
same,glycan array binding signal (z-score),[10],-0.88
same,glycan array binding signal (z-score),[11],0.654
same,glycan array binding signal (z-score),[12],-0.355
same,glycan array binding signal (z-score),[13],0.299
same,glycan array binding signal (z-score),[14],-0.07
same,glycan array binding signal (z-score),[15],0.075
same,glycan array binding signal (z-score),[16],-0.301
same,glycan array binding signal (z-score),[17],-0.853
same,glycan array binding signal (z-score),[18],-0.874
same,glycan array binding signal (z-score),[19],-0.355
same,glycan array binding signal (z-score),[20],1.38
same,glycan array binding signal (z-score),[21],1.73
same,glycan array binding signal (z-score),[22],-1.07
same,glycan array binding signal (z-score),[23],0.148
same,glycan array binding signal (z-score),[24],-1.7
same,glycan array binding signal (z-score),[25],0.297
same,glycan array binding signal (z-score),[26],-0.759
same,glycan array binding signal (z-score),[27],-1.01
same,glycan array binding signal (z-score),[28],0.589
same,glycan array binding signal (z-score),[29],-0.597
same,glycan array binding signal (z-score),[30],0.675

# From the supplement of paper PMC8728848
